Screening results: PubChem, several laboratories
Rows were chosen to be rich in hits. Some 3.1% of all compounds tested hit in one or more screens of this group.
PP1 counter – counter-screen for PP5 inhibitors: inhibitors of human PP1-alpha; P62136; purified PP1alpha, OMFP fluorescence; inhibition, % at 6.7 µM; 0.9% of 320,000 active; AID 2235;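 active = inhibition above the mean inhibition of all tested compounds plus 3 SD, computed separately for each screening campaign, cut at about 15% in these data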
Beta apoptosis – beta cell apoptosis inhibition. INS-1E cytokine-induced death, ATP luminescence, 48 h; percent of positive-control rescue, neutral wells zero. protection from apoptosis, % (no concentration beside the values). 0.8% of 300,000 active;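 active = Every replicate reaches about 75%, or at least half do and their mean reaches it too, limit read from the data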;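 also: higher means more ATP so stronger rescue from cytokine killing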
SKKanGAS inh – blocks kanamycin growth of S. pyogenes SKKanGAS strain; inhibition, % at 7.5 µM; BacTiter-Glo, 6 h; 1.3% of 300,000 active;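 active = mean replicate score, as percent of positive control median, at least 50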;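 also: strain carries kanamycin resistance gene driven by streptokinase promoter and grows in 40 µg/ml kanamycin; loss of luminescence reflects streptokinase promoter inhibition or plain growth inhibition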
PP5 primary – inhibitors of human protein phosphatase 5 (PP5) | inhibition, % at 6.7 µM | purified PP5c, OMFP substrate fluorescence | 0.18% of 320,000 active;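 active = inhibition above the campaign's mean inhibition across all tested compounds plus 3 SD, cut at about 9.5% in these data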
Target sequence (P53041 whole entry, looked up): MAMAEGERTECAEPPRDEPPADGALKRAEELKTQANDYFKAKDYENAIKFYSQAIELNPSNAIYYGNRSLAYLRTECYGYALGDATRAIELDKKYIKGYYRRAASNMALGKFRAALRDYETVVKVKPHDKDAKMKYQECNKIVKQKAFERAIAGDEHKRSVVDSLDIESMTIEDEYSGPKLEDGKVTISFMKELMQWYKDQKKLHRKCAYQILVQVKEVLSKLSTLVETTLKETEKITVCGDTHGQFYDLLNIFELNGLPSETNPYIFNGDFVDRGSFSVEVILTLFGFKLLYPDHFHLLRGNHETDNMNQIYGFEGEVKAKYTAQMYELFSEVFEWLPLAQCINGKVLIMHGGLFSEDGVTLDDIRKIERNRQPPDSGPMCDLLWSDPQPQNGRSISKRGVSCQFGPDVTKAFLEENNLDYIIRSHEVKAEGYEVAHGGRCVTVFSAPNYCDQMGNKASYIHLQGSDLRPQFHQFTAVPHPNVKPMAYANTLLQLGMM
CSC inhib – cancer stem cell inhibition; cancer stem cell-like cells viability, luminescence; inhibition, % at 7.5 µM; 1.1% of 300,000 active; in the data active = inhibition above about 75%; tested in HMLE shEcad cells
A number is an active result; - = inactive; ? = inconclusive; . = no result given; + = active, no number.

SMILES | PP1 counter | Beta apoptosis | SKKanGAS inh | PP5 primary | CSC inhib
Nc1nc(SCC(=O)Nc2ccc(C(F)(F)F)cc2)[nH]c(=O)c1NC(=O)c1ccc(F)c(F)c1 | - | - | - | - | -
Cc1cc(C(=O)N/N=C/c2ccc([N+](=O)[O-])s2)n[nH]1 | - | . | 109 | - | .
CCCc1cc(=O)[nH]c(SCC(=O)N2CC3(C)CC2CC(C)(C)C3)n1 (stereo not given) | - | - | . | - | -
CN1CCN(C2=Cc3ccccc3Sc3cc(F)c(F)cc32)CC1 | - | - | - | - | -
COc1ccc(CCNC(=O)CSc2nnc3ccc(-c4cccnc4)nn23)cc1 | - | - | - | - | -
O=C(Nc1ccc(Cl)cc1Cl)NC1CCN(S(=O)(=O)c2ccc(F)cc2)CC1 | - | - | - | - | -
Cc1ccc(S(=O)(=O)NCCCCC(NC(=O)OC(C)(C)C)C(=O)O)cc1 (stereo not given) (tested in a mixture with another compound) | - | - | - | - | -
O=C(NC(=S)N1CCN(c2nc(-c3ccccc3)cs2)CC1)c1cccnc1 | - | - | 79 | - | -
O=C(c1ccc(CSc2ccccc2)cc1)N1CCN(c2ccccc2)CC1 | - | - | - | - | +
Cc1cc(C)c(OCCCCN2CCNCC2)c(C)c1 | - | - | - | - | 82
N#CC1=C2N=C(N)c3ccccc3N2C2=C(C(=O)CCC2)C1c1ccc(F)cc1 (stereo not given) | - | - | - | - | -
Cc1cc(C)c2c(n1)SCC(=O)N2CC(=O)Nc1ccc(Br)c(C)c1 | - | - | - | - | -
C/C(=N\N1C(=O)c2ccccc2NC1c1ccco1)c1ccccc1O (stereo not given) | - | 99 | - | - | -
Nc1nc(-c2cc3ccccc3o2)cs1 | - | - | - | - | -
Brc1cc(Br)c2ncnc(N3CCCCC3)c2c1 | - | - | - | - | 83.6
CC(=O)N1N=C(c2ccc3nccnc3c2)CC1c1ccccc1 (stereo not given) | - | - | - | - | -
COc1ccc(Oc2nc(C(F)(F)F)nc3ccccc23)cc1 | - | - | 52 | - | -
O=c1c2ccccc2cnn1-c1nc2ccccc2[nH]1 | . | . | 58 | . | .
CCOc1ccc(OCC(=O)Nc2ccc(N3CCCCC3)cc2)cc1 | - | - | - | - | -
Cn1cc(CCCC(=O)NCc2ccc(F)cc2)c2ccccc21 | . | - | - | . | -
Cc1cc(NC(=O)CSc2c[nH]c3ccccc23)no1 | - | - | - | - | -
Nc1c(C(=O)NCc2ccco2)nnn1Cc1ccccc1 | - | - | - | - | -
CCc1nc(SCC(=O)N2c3ccccc3CC2C)c2c(C)c(C)sc2n1 (stereo not given) | - | - | 50 | - | -
Nc1ccc(-c2cc(-c3ccc(N)cc3)nc(-c3ccccc3)n2)cc1 | - | - | - | - | -
Cc1[nH]c(-c2ccccn2)nc(=S)c1Cl | - | - | 88 | - | -
SMILES | PP1 counter | Beta apoptosis | SKKanGAS inh | PP5 primary | CSC inhib
O=C1c2ccccc2NC(c2ccco2)N1/N=C/c1ccco1 (stereo not given) | - | - | - | - | -
Cc1cc(C)cc(Nc2nc3ccccc3c(=O)[nH]2)c1 | - | - | - | - | -
S=c1[nH]nc(-c2cc(-c3ccccc3)n[nH]2)n1/N=C/c1ccc(Cl)c(Cl)c1 | - | - | - | - | -
O/N=C(\c1ccc(Cl)cc1Cl)c1ncc(C(F)(F)F)cc1Cl | - | - | 51 | - | ?
CCOc1cc(/C=C2/SC(=S)N(Cc3ccccc3)C2=O)ccc1O | - | - | - | - | 76
O=[N+]([O-])c1ccc(/C=N/Nc2ccc3ccccc3c2)o1 | - | - | - | - | -
O=c1c2c(nc3c(-c4ccccc4)c[nH]n13)CCC2 | - | - | - | - | -
Cc1nnc(N2C(=O)C(O)=C(C(=O)c3ccco3)C2c2cccc([N+](=O)[O-])c2)s1 (stereo not given) | - | - | - | - | -
COC(=O)c1c(NC(=O)CC2SC(N)=NC2=O)sc2c1CCC(C(C)(C)C)C2 (stereo not given) | - | - | - | - | 109.2
Cc1ccc(C)c(-c2nnc(NC(=O)c3ccc([N+](=O)[O-])o3)o2)c1 | - | - | 80 | - | -
CCCCn1c(O)c(N=NC(=O)c2ccccc2NS(=O)(=O)c2cccs2)c2ccccc21 | - | - | 71 | - | -
COc1ccc(CCNc2ncnc3sc(C)cc23)cc1OC | . | 107 | - | . | -
CCCCn1c(SCC(=O)c2ccccc2)nc2c1c(=O)[nH]c(=O)n2C | - | - | 80 | - | -
O=C(NC(=S)NNC(=O)c1cccs1)c1ccco1 | - | - | 61 | - | -
CCCCN(C(=O)CCCSc1nc2ccccc2[nH]1)c1c(N)n(Cc2ccccc2)c(=O)[nH]c1=O | - | - | - | - | -
CNC(=O)/C(C#N)=C\c1cc(C)n(-c2ccc(N3CCOCC3)cc2)c1C | - | - | 62 | - | -
COc1ccccc1NC(=O)Cc1csc(NC(=S)Nc2ccc(C)cc2)n1 | - | - | 58 | - | -
Cc1ccc(S(=O)(=O)c2c(C)nn(C(C)(C)C)c2OC(=O)c2ccc(Br)o2)cc1 | - | - | - | - | 91
C[C@@]12C(=O)N(CC3CCCO3)CC(=O)N1[C@H]1c3ccccc3OC[C@@H]1[C@@H]2c1ccccc1 (stereo not given in full) | - | - | . | - | -
FC(F)(F)c1cccc(CNC2c3ccccc3-c3ccccc32)c1 | - | - | 75 | - | -
CNC(=O)c1ccsc1NC(=O)c1ccc(S(=O)(=O)N2CCCc3ccccc32)cc1 | - | - | - | - | -
c1ccc(-c2ncc(-c3ccn[nH]3)s2)cc1 | 16 | - | - | - | -
Cc1cc(C)cc(N(CC(=O)NC2CCCC2)S(=O)(=O)c2c(C)[nH]c(=O)[nH]c2=O)c1 | - | - | - | - | -
CC(C)C(=O)Nc1nnc(S(=O)(=O)N(C)c2ccc(Cl)cc2)s1 | . | - | - | . | -
CCOc1ccc(C(=O)c2ccccc2C(=O)O)cc1OCC | - | - | - | - | -
SMILES | PP1 counter | Beta apoptosis | SKKanGAS inh | PP5 primary | CSC inhib
C/C(=N/NC(=O)c1cc2ccccc2cc1O)c1ccco1 | - | - | - | - | -
COc1ccc(-c2nc3ccccc3n2Cc2ccc(C)cc2)cc1 | - | - | - | - | -
CCN1c2ccccc2NC2N=C(OC)C(c3ccccc3)C21 (stereo not given) | - | 110.7 | - | - | -
O=C(c1cnc(-c2ccccc2)s1)c1ccc(Cl)cc1Cl | - | - | 57.2 | - | -
COC(=O)C1=C(C)NC(C)=C(C(=O)OC)C1c1cc2cc(C)ccc2[nH]c1=O | - | - | - | - | -
CC(=O)Nc1c(O)c2cccc3c2n(c1=O)CCC3 | - | - | - | - | -
O=C(NC(Nc1ncc(S(=O)(=O)c2ccc([N+](=O)[O-])cc2)s1)(C(F)(F)F)C(F)(F)F)c1ccc(Cl)cc1 | - | 113 | - | - | 89
Fc1cccc(-n2cc(-c3ccccc3)c3c(=S)nc[nH]c32)c1 | - | - | 83.6 | - | -
